Screening data: PubChem, National Center for Advancing Translational Sciences (NCATS)
POLI inh – DNA polymerase iota (human) inhibition; Pol iota fluorescent replication assay, 10 min; Potency, µM (doses to about 115 µM), actives largely listed as inhibitors; actives 1% (n = 390,000); AID 588590
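Pol iota at 10 nM preincubated 15 min with compounds at room temperature; reaction started with fluorescent substrate, 50 nM final. Fluorescence read kinetically at 0 and 10 min; buffer-only wells as negative control.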
POLB inh – DNA polymerase beta (human) inhibition; AID 485314; actives 1.3% (n = 340,000); Pol beta primer extension/strand displacement, fluorescence kinetic; Potency, µM (titrated, usually from 114 µM), hits mostly inhibitors; P06746
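10 nM enzyme + cpd, 15 min RT; start with substrate 50 nM final; read 0 min and after 10 min RT. Corrected, normalized data; 4-parameter Hill curve fit.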
POLK inh – blocks human DNA polymerase kappa activity. purified Pol kappa, fluorescent DNA synthesis assay, 10 min. Potency, µM (titrated, usually from 107 µM), actives largely listed as inhibitors. actives 0.53% (n = 400,000). AID 588579
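50 nM final substrate added after 15 min RT preincubation of 10 nM Pol kappa with compound; fluorescence read at 0 and 10 min.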
FEN1 inh – human FEN1 inhibition; Potency, µM (series often up to 114 µM), most hits filed as inhibitors; actives 0.35% (n = 390,000); P39748; Recombinant FEN1 flap cleavage, fluorescence, 15 min; note: nearly all actives have a fitted effect of over 65% in size
Target sequence (P39748 whole entry, looked up): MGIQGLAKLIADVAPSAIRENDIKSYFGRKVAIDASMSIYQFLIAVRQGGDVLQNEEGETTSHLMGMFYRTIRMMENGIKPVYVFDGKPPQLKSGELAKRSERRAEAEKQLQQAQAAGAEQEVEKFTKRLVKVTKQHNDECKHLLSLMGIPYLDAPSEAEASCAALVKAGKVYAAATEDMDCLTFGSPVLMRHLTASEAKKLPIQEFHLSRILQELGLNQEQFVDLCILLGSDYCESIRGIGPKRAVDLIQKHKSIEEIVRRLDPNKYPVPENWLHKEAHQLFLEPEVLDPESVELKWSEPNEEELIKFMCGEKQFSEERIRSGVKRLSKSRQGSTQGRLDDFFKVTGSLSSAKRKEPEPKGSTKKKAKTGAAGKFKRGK
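In this screen, 50 nM flap DNA substrate was added to 10 nM FEN1 pretreated with compound for 15 min at room temperature; cleavage was followed with reads at 0 and 15 min, and Hill fitting gave concentration–response parameters.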
WRN inhibitor – WRN helicase (human) inhibition; Potency, µM (top dose mostly 114 µM), actives largely listed as inhibitors; WRN helicase unwinding, fluorescent forked duplex, kinetic; actives 0.46% (n = 360,000); AID 651768; note: nearly all actives have a fitted effect of over 55% in size
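Screening of the MLSMR collection measured strand separation of a quenched forked DNA duplex (100 nM) by 20 nM WRN with 2 mM ATP, all final. Compounds were preincubated with enzyme 15 min at room temperature.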
Pol eta inh – blocks human DNA polymerase eta activity; Q9Y253; recombinant Pol eta, fluorescent DNA replication assay; Potency, µM (series often up to 114 µM), actives largely listed as inhibitors; actives 1.2% (n = 390,000); AID 588591
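Pol eta (10 nM) was preincubated with compounds for 15 min at room temperature, after which fluorescent replication substrate (50 nM final) was added to start the reaction. Fluorescence was read kinetically at 0 and 10 min.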
Numbers stand for hits; i = inactive; ? = inconclusive; nt = no result shown; ! = not confirmed by another sample; [ ] = remark or other dose. In the library only some 2.4% were active in any assay of this set; here they are far more common. Calls come from the whole dose curve; as a rule, active = well fitted curve in the direction sought with a large enough effect; inconclusive = small, poorly fitted or top-dose-only effect, or another doubt; inactive = no such curve, though single readings can be large; an effect the other way counts as inactive or inconclusive.

SMILES	POLI inh	POLB inh	POLK inh	FEN1 inh	WRN inhibitor	Pol eta inh
COc1ccc(/C=C2\CCn3c2nc2cc(C(=O)O)ccc2c3=O)cc1O	?	25µM	i	?	?	18µM
CC1(C)CC(=O)C(N=Nc2cc(C(F)(F)F)ccc2Cl)=C(O)C1	i	i	i	i	i	i
O=C(CCC1CCCN(C(=O)c2ccc3[nH]ccc3c2)C1)N1CCN(c2ccccn2)CC1 (configuration not stated)	i	i	i	i	i	i
Cc1ccc(S(=O)(=O)N2CCN(c3nc(-n4ccnn4)nc4ccccc34)CC2)cc1	i	nt	i	i	nt	nt
O=C(CN1C(=O)/C(=C/c2cccc(Br)c2)SC1=S)NCCCN1CCOCC1	?	i	i	i	79µM	?
COc1ccc(C(C)=NNc2ccc([N+](=O)[O-])cc2S(=O)(=O)Nc2ccccc2C(=O)O)c(OC)c1	i	nt	i	i	i[11.6 µM]	44.7µM
C=CCN=c1scc(C)n1/N=C/c1ccc(O)c(O)c1	?	2.5µM	?	i	i	i
CS(=O)(=O)c1ccc(C(=O)OCC(=O)Nc2cc(C(F)(F)F)ccc2Cl)cc1[N+](=O)[O-]	i	nt	i	i	nt	nt
O=C(COc1ccc(/C=N/NC(=O)c2cc3ccccc3o2)cc1Br)Nc1ccccc1	?	5.6µM	i	?	i	0.89µM
COc1ccc(C(=O)NCCn2cc(SCC(=O)NCCc3ccc(OC)c(OC)c3)c3ccccc32)cc1	i	i	i	i	nt	i
Cc1ccc(CSc2nnc(SCC(=O)N/N=C/c3c[nH]c4ccccc34)s2)cc1	3.55µM	7.94µM	i	?	?	?
COc1cc2nc(N(C)C)nc(N)c2cc1OC	?	45µM	i	?	i	i
C[n+]1ccc(C(c2c[nH]c3ccccc23)c2cc[n+](C)c3ccccc23)c2ccccc21	89µM	nt	79µM	18µM	nt	nt
CCCC[C@@H]1CCCO[C@@](C(=O)NCCOC)(C(F)(F)F)C1	i	nt	i	i	nt	nt
CN(C)c1ccc(/C=C/c2c[n+](C)cc3ccccc23)cc1	i	nt	i	?	nt	nt
CN(Cc1ccco1)C(=O)CSc1nn2c(=O)c(C(C)(C)C)nnc2s1	?	nt	i	i	i[11.6 µM]	79µM
O=C(Cn1c(SCC(=O)N2CCc3ccccc32)nc2ccccc21)NC1CCCC1	i	i	i	i	i	i
COc1cc(N(C)C)cc(CN(C)CCc2ccc([N+](=O)[O-])cc2)c1O	nt	nt	3µM	nt	nt	nt
COc1ccc2c(c1)C(c1cc(OC)c(OC)c(OC)c1)CC(=O)O2 (configuration not stated)	nt	nt	i	nt	nt	nt
NC(=O)c1c(NC(=O)CN2CCN(S(=O)(=O)c3ccccc3)CC2)sc2c1CCC2	12.6µM	nt	?	i	?	?
COc1ccc(CN2CCSc3sccc3C2=O)cc1	i	79.4µM	i	i	i	i
C/C=C/C/C=C/CCC(=O)[C@H]1O[C@H]1C(N)=O	nt	nt	i[19.4 µM]	nt	nt	nt
COCc1cc(C)nc(OCC(=O)N/N=C/c2ccc(-c3cccc([N+](=O)[O-])c3)o2)c1C#N	nt	i	nt	nt	nt	nt
Cc1c(C(=O)OCC(=O)NCc2ccco2)cccc1[N+](=O)[O-]	56.2µM	nt	i	i	i	25.1µM
CCOc1ccccc1Nc1nc(-c2cccc(Cl)c2)c2c(n1)-c1ccccc1OC2	i	39.8µM	89.1µM	50.1µM	nt	i
SMILES	POLI inh	POLB inh	POLK inh	FEN1 inh	WRN inhibitor	Pol eta inh
C=CCNC(=O)/C(=C\c1ccc(Br)cc1)NC(=O)c1ccccc1OC	i	0.14µM	i	i	i	i
COc1ccccc1CNC(=O)c1cnccn1	?	40µM	?	i	i	71µM
O=C(COC(=O)/C=C/c1ccco1)Nc1ccccc1	?	22µM	i	i	i[11.6 µM]	?
O=C(N/N=C/c1cc(Br)c(Br)o1)c1cccnc1	?	31.6µM	?	i	?	11.2µM
COc1cc(/C=C/c2cccc[n+]2C)ccc1OCC(=O)Nc1ccccc1C	i	i	i	i	i	i
COc1ccc2c(CC(=O)NCc3ccc4c(c3)OCO4)coc2c1	?	18µM	?	i	?	50µM
COCCN1C(=O)/C(=C/c2ccc(N3CCCC3)cc2C)SC1=S	?	i	i	i	79.4µM	i
COc1ccc(C)cc1N1CC(C(=O)Nc2cccc(C(=O)NC3CC3)c2)CC1=O (configuration not stated)	nt	nt	nt	nt	i	i
O=C[C@@H]1CCCN1C(=O)[C@@H]1CCCN1C(=O)OCc1ccccc1	nt	nt	i[19.4 µM]	nt	nt	nt
Cc1ccc2nc(CS)[nH]c2c1	i	nt	i	i	nt	nt
COC(=O)C1=C(C)N(Cc2ccccc2)C(=NCc2ccco2)N[C@H]1c1ccc(Br)cc1	nt	i	nt	nt	nt	nt
CCOC(=O)c1c(C)nc(C)c(C(=O)OCC)c1-c1ccc(OC)cc1	i	0.16µM!	i	i	i	i
Cc1cc(OC(C)C(=O)NCC2CCC(C(=O)O)CC2)c2c(C)c(Cc3ccccc3)c(=O)oc2c1 (configuration not stated)	79µM	i	i	?	i[11.6 µM]	?
c1coc(CSSCc2ccco2)c1	?	nt	8.9µM	?	50µM	20µM
OCC1O[C@H]([S-])[C@H](O)[C@@H](O)[C@@H]1O.[Au+] (some centres not stated)	nt	nt	5.3µM	nt	nt	nt
O=C(O)c1c2c(nc3ccccc13)CCCCC2	i	i	i	i	i	i
Cc1oc2cc(O)ccc2c(=O)c1Oc1ccccc1	i	i	i	i	71µM	i
CC(=O)c1c(C)nc(-c2ccc(Cl)cc2)nc1N=CN(C)C	i	35µM	i	i	i	i
C=CCOc1ccc(/C=C2\SC(=S)N(N3CCOCC3)C2=O)cc1	i	i	i	i	i	i
O=[N+]([O-])c1ccc(CS(=O)c2ccccc2)cc1 (configuration not stated)	i	nt	i	i	i	i
CN(C)CCNC(=O)C(=O)Nc1cc2c3c(c1)CCN3C(=O)CC2	40µM	i	?	i	i[11.6 µM]	i
CCNc1ncc2nc(-c3cccs3)c(=O)n(Cc3cccc(OC)c3)c2n1	nt	nt	i	nt	nt	nt
O=c1c2ncn([C@@H]3O[C@@H]4COP(=O)(O)O[C@H]4[C@H]3O)c2nc2[nH]c(-c3ccccc3)cn12	nt	nt	i	nt	nt	nt
COc1cc2c(NC3CCN(C)CC3)nc(N3CCCN(C)CC3)nc2cc1OCCN(C)C	?	nt	i	25µM	nt	nt
COc1ccc(/C=N/NC(=O)c2cc(C34CC5CC(CC(C5)C3)C4)[nH]n2)cc1O	i	i	i	i	i	i
O=C(C[n+]1ccc(Cl)c2ccc(Cl)cc21)c1ccc(F)cc1	i	nt	i	i	nt	nt
